# What was measured:
# Assay in all cases: SPOT peptide array binding signal intensity (averaged, normalized) (arbitrary units (background-subtracted, floor 0; scale differs between SH3 domains)); higher = stronger binding of the SH3 domain to the peptide
# AgAbp1 = target: AgAbp1
# Method in brief: (§1)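 Binding signal refers to normalized, background-subtracted spot intensity averaged over replicates, expressed in arbitrary units that differ between domains. GST-fused SH3 domains from four yeast species were incubated at 10 μg/ml overnight at 4°C on cellulose membranes of synthetic 15-mer peptides with cysteines replaced by serines. Bound protein was detected with anti-GST antibody, an HRP anti-mouse secondary and luminol, and quantified with Genespotter.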
# AgBbc1 = target: AgBbc1
# Method in brief: as §1
# AgBem1-D1 = target: AgBem1-D1
# Method in brief: as §1
# AgBzz1-D1 = target: AgBzz1-D1
# Method in brief: as §1
# AgBzz1-D2 = target: AgBzz1-D2
# Method in brief: as §1
# AgCyk3 = target: AgCyk3
# Method in brief: as §1
# AgFus1 = target: AgFus1
# Method in brief: as §1
# AgHof1 = target: AgHof1
# Method in brief: as §1
# AgHse1 = target: AgHse1
# Method in brief: as §1
# AgLsb1 = target: AgLsb1
# Method in brief: as §1
# AgLsb4 = target: AgLsb4
# Method in brief: as §1
# AgMyo5 = target: AgMyo5
# Method in brief: as §1
# AgNbp2 = target: AgNbp2
# Method in brief: as §1
# AgRvs167 = target: AgRvs167
# Method in brief: as §1
# AgSho1 = target: AgSho1
# Method in brief: as §1
# AgSla1-D1-D2 = target: AgSla1-D1-D2
# Method in brief: as §1
# AgSla1-D3 = target: AgSla1-D3
# Method in brief: as §1
# CaAbp1-D1 = target: CaAbp1-D1
# Method in brief: as §1
# CaAbp1-D2 = target: CaAbp1-D2
# Method in brief: as §1
# CaBbc1 = target: CaBbc1
# Method in brief: as §1
# CaBem1-D1 = target: CaBem1-D1
# Method in brief: as §1
# CaBzz1-D1 = target: CaBzz1-D1
# Method in brief: as §1
# CaBzz1-D2 = target: CaBzz1-D2
# Method in brief: as §1
# CaCyk3 = target: CaCyk3
# Method in brief: as §1
# CaFus1 = target: CaFus1
# Method in brief: as §1
# CaHof1 = target: CaHof1
# Method in brief: as §1
# CaHse1 = target: CaHse1
# Method in brief: as §1
# CaLsb1 = target: CaLsb1
# Method in brief: as §1
# CaLsb4 = target: CaLsb4
# Method in brief: as §1
# CaMyo5 = target: CaMyo5
# Method in brief: as §1
# CaNbp2 = target: CaNbp2
# Method in brief: as §1
# CaRvs167 = target: CaRvs167
# Method in brief: as §1
# CaRvs167-3 = target: CaRvs167-3
# Method in brief: as §1
# CaSho1 = target: CaSho1
# Method in brief: as §1
# CaSla1-D1-D2 = target: CaSla1-D1-D2
# Method in brief: as §1
# CaSla1-D3 = target: CaSla1-D3
# Method in brief: as §1
# ScAbp1 = target: ScAbp1
# Method in brief: as §1
# ScBbc1 = target: ScBbc1
# Method in brief: as §1
# ScBem1-D1 = target: ScBem1-D1
# Method in brief: as §1
# ScBzz1-D1 = target: ScBzz1-D1
# Method in brief: as §1
# ScBzz1-D2 = target: ScBzz1-D2
# Method in brief: as §1
# ScCyk3 = target: ScCyk3
# Method in brief: as §1
# ScFus1 = target: ScFus1
# Method in brief: as §1
# ScHof1 = target: ScHof1
# Method in brief: as §1
# ScHse1 = target: ScHse1
# Method in brief: as §1
# ScLsb1 = target: ScLsb1
# Method in brief: as §1
# ScLsb2 = target: ScLsb2
# Method in brief: as §1
# ScLsb3 = target: ScLsb3
# Method in brief: as §1
# ScLsb4 = target: ScLsb4
# Method in brief: as §1
# ScMyo3 = target: ScMyo3
# Method in brief: as §1
# ScMyo5 = target: ScMyo5
# Method in brief: as §1
# ScNbp2 = target: ScNbp2
# Method in brief: as §1
# ScPex13 = target: ScPex13
# Method in brief: as §1
# ScRvs167 = target: ScRvs167
# Method in brief: as §1
# ScSho1 = target: ScSho1
# Method in brief: as §1
# ScSla1-D1-D2 = target: ScSla1-D1-D2
# Method in brief: as §1
# ScSla1-D3 = target: ScSla1-D3
# Method in brief: as §1
# SpAbp1-D1 = target: SpAbp1-D1
# Method in brief: as §1
# SpBbc1 = target: SpBbc1
# Method in brief: as §1
# SpBzz1-D1 = target: SpBzz1-D1
# Method in brief: as §1
# SpBzz1-D2 = target: SpBzz1-D2
# Method in brief: as §1
# SpCyk3 = target: SpCyk3
# Method in brief: as §1
# SpHof1 = target: SpHof1
# Method in brief: as §1
# SpHof1-2 = target: SpHof1-2
# Method in brief: as §1
# SpHof1-3 = target: SpHof1-3
# Method in brief: as §1
# SpHse1 = target: SpHse1
# Method in brief: as §1
# SpLsb1 = target: SpLsb1
# Method in brief: as §1
# SpLsb4 = target: SpLsb4
# Method in brief: as §1
# SpMyo1 = target: SpMyo1
# Method in brief: as §1
# SpNbp2 = target: SpNbp2
# Method in brief: as §1
# SpPex13 = target: SpPex13
# Method in brief: as §1
# SpRvs167 = target: SpRvs167
# Method in brief: as §1
# SpSla1-D1-D2 = target: SpSla1-D1-D2
# Method in brief: as §1
# SpSla1-D3 = target: SpSla1-D3
# Method in brief: as §1
binder,measurement,setting,value
AIPPPVPNRPGGTTN,SPOT peptide array binding signal intensity,AgAbp1,≤ 0
same,SPOT peptide array binding signal intensity,AgBbc1,1380
same,SPOT peptide array binding signal intensity,AgBem1-D1,≤ 0
same,SPOT peptide array binding signal intensity,AgBzz1-D1,61
same,SPOT peptide array binding signal intensity,AgBzz1-D2,≤ 0
same,SPOT peptide array binding signal intensity,AgCyk3,≤ 0
same,SPOT peptide array binding signal intensity,AgFus1,≤ 0
same,SPOT peptide array binding signal intensity,AgHof1,≤ 0
same,SPOT peptide array binding signal intensity,AgHse1,13
same,SPOT peptide array binding signal intensity,AgLsb1,373
same,SPOT peptide array binding signal intensity,AgLsb4,1024
same,SPOT peptide array binding signal intensity,AgMyo5,3.5
same,SPOT peptide array binding signal intensity,AgNbp2,≤ 0
same,SPOT peptide array binding signal intensity,AgRvs167,269
same,SPOT peptide array binding signal intensity,AgSho1,≤ 0
same,SPOT peptide array binding signal intensity,AgSla1-D1-D2,≤ 0
same,SPOT peptide array binding signal intensity,AgSla1-D3,≤ 0
same,SPOT peptide array binding signal intensity,CaAbp1-D1,≤ 0
same,SPOT peptide array binding signal intensity,CaAbp1-D2,≤ 0
same,SPOT peptide array binding signal intensity,CaBbc1,2040
same,SPOT peptide array binding signal intensity,CaBem1-D1,0.5
same,SPOT peptide array binding signal intensity,CaBzz1-D1,570
same,SPOT peptide array binding signal intensity,CaBzz1-D2,79
same,SPOT peptide array binding signal intensity,CaCyk3,192
same,SPOT peptide array binding signal intensity,CaFus1,≤ 0
same,SPOT peptide array binding signal intensity,CaHof1,0.5
same,SPOT peptide array binding signal intensity,CaHse1,1.75
same,SPOT peptide array binding signal intensity,CaLsb1,1
same,SPOT peptide array binding signal intensity,CaLsb4,2490
same,SPOT peptide array binding signal intensity,CaMyo5,≤ 0
same,SPOT peptide array binding signal intensity,CaNbp2,1
same,SPOT peptide array binding signal intensity,CaRvs167,1180
same,SPOT peptide array binding signal intensity,CaRvs167-3,1.25
same,SPOT peptide array binding signal intensity,CaSho1,7
same,SPOT peptide array binding signal intensity,CaSla1-D1-D2,≤ 0
same,SPOT peptide array binding signal intensity,CaSla1-D3,≤ 0
same,SPOT peptide array binding signal intensity,ScAbp1,≤ 0
same,SPOT peptide array binding signal intensity,ScBbc1,515
same,SPOT peptide array binding signal intensity,ScBem1-D1,≤ 0
same,SPOT peptide array binding signal intensity,ScBzz1-D1,5
same,SPOT peptide array binding signal intensity,ScBzz1-D2,1.5
same,SPOT peptide array binding signal intensity,ScCyk3,≤ 0
same,SPOT peptide array binding signal intensity,ScFus1,≤ 0
same,SPOT peptide array binding signal intensity,ScHof1,3
same,SPOT peptide array binding signal intensity,ScHse1,8
same,SPOT peptide array binding signal intensity,ScLsb1,1120
same,SPOT peptide array binding signal intensity,ScLsb2,302
same,SPOT peptide array binding signal intensity,ScLsb3,1950
same,SPOT peptide array binding signal intensity,ScLsb4,857
same,SPOT peptide array binding signal intensity,ScMyo3,26
same,SPOT peptide array binding signal intensity,ScMyo5,1.75
same,SPOT peptide array binding signal intensity,ScNbp2,15
same,SPOT peptide array binding signal intensity,ScPex13,858
same,SPOT peptide array binding signal intensity,ScRvs167,1860
same,SPOT peptide array binding signal intensity,ScSho1,≤ 0
same,SPOT peptide array binding signal intensity,ScSla1-D1-D2,13.5
same,SPOT peptide array binding signal intensity,ScSla1-D3,≤ 0
same,SPOT peptide array binding signal intensity,SpAbp1-D1,≤ 0
same,SPOT peptide array binding signal intensity,SpBbc1,358
same,SPOT peptide array binding signal intensity,SpBzz1-D1,146
same,SPOT peptide array binding signal intensity,SpBzz1-D2,0.5
same,SPOT peptide array binding signal intensity,SpCyk3,1
same,SPOT peptide array binding signal intensity,SpHof1,≤ 0
same,SPOT peptide array binding signal intensity,SpHof1-2,≤ 0
same,SPOT peptide array binding signal intensity,SpHof1-3,16
same,SPOT peptide array binding signal intensity,SpHse1,8.5
same,SPOT peptide array binding signal intensity,SpLsb1,959
same,SPOT peptide array binding signal intensity,SpLsb4,2930
same,SPOT peptide array binding signal intensity,SpMyo1,9.5
same,SPOT peptide array binding signal intensity,SpNbp2,6.5
same,SPOT peptide array binding signal intensity,SpPex13,≤ 0
same,SPOT peptide array binding signal intensity,SpRvs167,2560
same,SPOT peptide array binding signal intensity,SpSla1-D1-D2,≤ 0
same,SPOT peptide array binding signal intensity,SpSla1-D3,≤ 0

# Source: the supplement of paper PMC4466140
